# Results taken from PubChem BioAssay (Tox21).
# Inconclusive results are not listed. A number with no mark means an inactive call. The source made the active and inactive calls. Calls come from the whole dose curve; as a rule, active = well fitted cell-killing curve with a large enough effect in the repeat runs; inconclusive = weak or mixed curves, or effect the other way; inactive = flat fitted curve, though single readings scatter.
# Assay: qHTS assay to identify small molecule antagonists of the estrogen receptor alpha (ER-alpha) signaling pathway using the BG1 cell line in the presence of 0.1 nM 17-beta-estradiol - cell viability counter screen (AID 1259241); note: nearly all actives have a fitted effect of over 40% in size
# Conditions: VM7Luc4E2 (BG1) viability, CellTiter-Fluor protease, 22 h, 0.1 nM estradiol agonist added; series mostly up to 92.4 µM; activity change, negative = cytotoxicity: at the top concentration
# Excerpt: National Center for Advancing Translational Sciences [NCATS]
# NIH Chemical Genomics Center [NCGC]
# U.S. Environmental Protection Agency [EPA]
# National Institutes of Environmental Health Sciences [NIEHS]
# National Toxicology Program [NTP]
# U.S. Food and Drug Administration [FDA]
# Estrogen receptor (ER), a member of the nuclear hormone receptor plays an important role in development, metabolic homeostasis and reproduction. Two subtypes of ER, ER-alpha and ER-beta, have similar expression patterns with some uniqueness in both types. Endocrine disrupting chemicals (EDCs) and their interactions with steroid hormone receptors like ER causes disruption of normal endocrine function. Therefore, it is important to understand the effect of environmental chemicals in ER signaling pathway. For identifying ER antagonists, VM7Luc4E2 cell line was used to screen against Tox21 compound libraries.
# VM7Luc4E2 cell line (provided by Denison MS, University of California) endogenously express full-length ER-alpha and is stably transfected with a plasmid containing four estrogen responsive elements (ERE) upstream of a luciferase reporter gene. The current screening for identification of ER-alpha inhibitors against Tox21 compound libraries used lower concentration (0.1 nM) of 17beta-Estradiol as a stimulator. The cytotoxicity of the Tox21 compound libraries against VM7Luc4E2 cell line was tested by measuring live-cell protease activity using CellTiter-Fluor assay in the same wells.
# Tox21 Assay Protocol Summary:
# VM7Luc4E2 cells were cultured in phenol red free assay medium containing 10% charcoal stripped FBS for 5 days prior to the assay. The cells were dispensed at 4,000 cells/well in 4 uL of assay medium into white wall/solid-bottom 1536-well plates (Corning Life Sciences, Corning, NY) using a Multidrop Combi (ThermoFisher Scientific, Waltham, MA) dispenser. After the assay plates were incubated at 37C and 5% CO2 for 24 hr, 23 nL of compounds dissolved in DMSO, positive controls or DMSO only was transferred to the assay plates by a Pintool station (Kalypsys, San Diego, CA). The transfer of compounds was followed by the addition of 1 uL of 0.1 nM (final concentration) agonist (17beta-Estradiol)/assay medium using a Flying Reagent Dispenser (FRD, Aurora Discovery, San Diego, CA). The plates were incubated at 37C and 5% CO2 for 22 hr. For cytotoxicity assay, 1 uL of CellTiter-Fluor reagent (Promega Corporation, Madison, WI) was added to each well using the FRD and after 30 min incubation at 37C and 5% CO2, The fluorescence intensity was measured using ViewLux plate reader (PerkinElmer, Shelton, CT).
# % is set by controls: 0 for no effect and ±100 for the full control effect.
Compound,"activity change, negative = cytotoxicity",outcome
Cc1cc2c(cc1S(N)(=O)=O)S(=O)(=O)CCC2,0.961% [at 42.5 µM],
COC(=O)c1c(Cl)c(Cl)c(C(=O)OC)c(Cl)c1Cl,,inactive
COC(=O)c1ccc(C)cc1C1=NC(C)(C(C)C)C(=O)N1 (stereo not given),-8.47%,
N#Cc1ccc(C2CCCc3cncn32)cc1 (stereo not given),-0.767% [at 42.5 µM],
CCC=O,7.05%,
CO/N=C(/C(=O)N[C@@H]1C(=O)N2C(C(=O)OCOC(=O)C(C)(C)C)=C(C)CS[C@H]12)c1csc(N)n1,-0.314% [at 42.5 µM],
CC(C)NC(=O)NC(C)C,-2.59%,
O=C1CC2CC1C1CCCC21 (stereo not given),1.82%,
CC(=O)OCC(=O)[C@@]1(O)CCC2C3CCC4=CC(=O)CC[C@]4(C)C3[C@@H](O)C[C@@]21C (stereo not given in full),1.95% [at 42.5 µM],
CCN1CCC[C@H]1CNC(=O)c1cc(S(N)(=O)=O)ccc1OC,2.65% [at 42.5 µM],
C[N+](C)(C)CCCCCC[N+](C)(C)C,,inactive
CC(C)(O)C#CC(C)(C)O,-1.17%,
C[N+](C)(C)CC(O)CC(=O)[O-] (stereo not given),0.149% [at 42.5 µM],
CC(C)NCC(O)c1ccc(NS(C)(=O)=O)cc1 (stereo not given),4.01%,
CC(=O)OCC(CCn1cnc2cnc(N)nc21)COC(C)=O,0.212% [at 42.5 µM],
CCN(CC)CCNC(=O)c1cc(S(C)(=O)=O)ccc1OC,2.68% [at 42.5 µM],
Nc1ccccc1S(=O)(=O)O,0%,
O=C(CCCN1CCC(O)(c2cccc(C(F)(F)F)c2)CC1)c1ccc(F)cc1,0.111% [at 42.5 µM],
N=C(N)c1ccc(OCCCOc2ccc(C(=N)N)cc2)cc1,5.38% [at 42.5 µM],
CCC(C)C1CCCCC1=O (stereo not given),1.95%,

Compound,"activity change, negative = cytotoxicity",outcome
O=c1cc(CO)occ1O,7.5% [at 42.5 µM],
Oc1ccc(C2CNCCc3c2cc(O)c(O)c3Cl)cc1 (stereo not given),3.43% [at 42.5 µM],
CC(C)(c1ccc(O)cc1)c1ccc(O)cc1,-9.4%,
COCCCOCCCOC,3.68%,
CCN1CCC[C@H]1CNC(=O)c1c(O)c(Cl)cc(Cl)c1OC,-6.49% [at 42.5 µM],
C=COCC1CCC(CO)CC1 (stereo not given),-2.67%,
CCOC(=O)c1c(C)n(C)c2ccc(O)cc12,-0.694% [at 42.5 µM],
c1ccc(CC2=NCCN2)cc1,2.56% [at 42.5 µM],
CCCCCCCCCCCCCC=O,4.83% [at 8.39 µM],
COC(=O)c1cc(C(=O)OC)cc(S(=O)(=O)O)c1,10.5%,
C=CCS(=O)(=O)O,-2.07%,
COC(=O)CCSCCC(=O)OC,2.45%,
CN(C)CCCSc1ccccc1NC(=O)/C=C/c1ccccc1,-3.74% [at 42.5 µM],
CCOC(=O)CC(C)=O,0%,
NC(CSCC(=O)O)C(=O)O (stereo not given),1.07% [at 42.5 µM],
O=C(O)c1ccccc1OP(=O)(O)O,-2.75% [at 42.5 µM],
COC(=O)NN,-10.8%,
CC(C)(C)c1nnc(NS(=O)(=O)c2ccccc2)s1,3.13% [at 42.5 µM],
Cc1sccc1Br,9.54% [at 42.5 µM],
CCn1nc(C(=O)O)c(=O)c2cc3c(cc21)OCO3,-2.08% [at 42.5 µM],
